# Laboratory results reported in PubChem BioAssay (Tox21).
# “And” between values parts separate entries of the source, which are not always exact repeats. Equal entries are not always repeated. Inconclusive results are not listed. Where a call stands in place of a potency, no number is given. Some structures have more than one record in an assay (separate samples or runs), and their calls can disagree. The source made the active and inactive calls. Unless noted, the call rests on the fitted dose curve; in most records, active means well fitted curve in the direction sought with a large enough effect in the repeat runs; inconclusive means weak or mixed curves; inactive means no such curve, though single readings can be large; an effect the other way counts as inactive or inconclusive.
# What was measured:
# [1] = qHTS assay to identify small molecule antagonists of the glucocorticoid receptor (GR) signaling pathway - cell viability counter screen (AID 720693); further: nearly all actives have a fitted effect of over 55% in size; further: potency means the concentration at half of the fitted maximal effect
# [2] = qHTS assay for identifying genotoxic compounds that show differential cytotoxicity against isogenic chicken DT40 cell lines with known DNA damage response pathways - wild type cell line (AID 743012); further: nearly all actives have a fitted effect of over 60% in size; further: potency means the concentration at half of the fitted maximal effect
# Procedure, shortened: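 Viability of DNA repair-proficient chicken DT40 cells was assessed by CellTiter-Glo luminescence following 40 h compound exposure at 37 C/5% CO2.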
# [3] = qHTS assay for identifying genotoxic compounds that show differential cytotoxicity against isogenic chicken DT40 cell lines with known DNA damage response pathways - Rad54/Ku70 mutant cell line (AID 743015); further: nearly all actives have a fitted effect of over 60% in size; further: potency means the concentration at half of the fitted maximal effect
# [4] = qHTS assay to identify small molecule antagonists of the androgen receptor (AR) signaling pathway - cell viability counter screen (AID 743033; further: nearly all actives have a fitted effect of over 45% in size; further: potency means the concentration at half of the fitted maximal effect)
# [5] = qHTS assay to identify small molecule antagonists of the androgen receptor (AR) signaling pathway using the MDA cell line - cell viability counter screen (AID 743041; further: nearly all actives have a fitted effect of over 45% in size; further: potency means the concentration at half of the fitted maximal effect)
# Procedure, shortened: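 In this qHTS counter assay, fluorescence intensity after CellTiter-Fluor addition indicated viability of MDA-kb2 AR-luc cells given compounds and R1881 for 16 h at 37C.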
# [6] = qHTS assay for identifying genotoxic compounds that show differential cytotoxicity against isogenic chicken DT40 cell lines with known DNA damage response pathways - Rev3 mutant cell line (AID 743014); further: nearly all actives have a fitted effect of over 55% in size; further: potency means the concentration at half of the fitted maximal effect
# [7] = biological target: Androgen receptor (Homo sapiens) (UniProt P10275); experiment: qHTS assay to identify small molecule agonists of the androgen receptor (AR) signaling pathway using the MDA cell line (AID 743040; further: nearly all actives have a fitted effect of over 20% in size)
# Androgen receptor (Homo sapiens), sequence (P10275 whole entry, looked up): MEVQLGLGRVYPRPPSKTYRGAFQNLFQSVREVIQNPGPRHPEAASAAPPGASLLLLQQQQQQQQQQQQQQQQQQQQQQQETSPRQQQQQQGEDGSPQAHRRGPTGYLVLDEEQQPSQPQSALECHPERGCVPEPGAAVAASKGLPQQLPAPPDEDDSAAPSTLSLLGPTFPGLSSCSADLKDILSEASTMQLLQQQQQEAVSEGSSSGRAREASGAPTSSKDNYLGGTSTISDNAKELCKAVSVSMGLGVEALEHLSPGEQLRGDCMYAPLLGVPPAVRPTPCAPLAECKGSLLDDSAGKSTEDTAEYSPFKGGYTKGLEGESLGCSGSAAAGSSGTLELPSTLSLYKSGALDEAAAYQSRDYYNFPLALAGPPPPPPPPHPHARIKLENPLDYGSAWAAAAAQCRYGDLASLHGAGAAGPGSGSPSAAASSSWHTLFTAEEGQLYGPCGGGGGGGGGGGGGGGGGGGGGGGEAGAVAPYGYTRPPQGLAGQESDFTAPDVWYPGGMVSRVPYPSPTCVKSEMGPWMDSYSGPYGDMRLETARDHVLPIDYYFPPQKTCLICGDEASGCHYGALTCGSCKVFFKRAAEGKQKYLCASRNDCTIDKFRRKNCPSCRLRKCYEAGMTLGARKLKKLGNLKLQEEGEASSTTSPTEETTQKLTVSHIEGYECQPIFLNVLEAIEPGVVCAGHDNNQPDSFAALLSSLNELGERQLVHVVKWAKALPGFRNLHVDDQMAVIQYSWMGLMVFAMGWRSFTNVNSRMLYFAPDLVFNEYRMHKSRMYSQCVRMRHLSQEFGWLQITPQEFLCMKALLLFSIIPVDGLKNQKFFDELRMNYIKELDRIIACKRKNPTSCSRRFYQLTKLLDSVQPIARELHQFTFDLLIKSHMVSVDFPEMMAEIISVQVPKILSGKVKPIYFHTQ
# Procedure, shortened: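 Cell-based luciferase reporter: MDA-kb2, MMTV promoter (AR + GR response elements). 16 h compound exposure at 37C; ONE-Glo, 30 min RT, luminescence.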
# [8] = biological target: Androgen receptor (Homo sapiens) (UniProt P10275); experiment: qHTS assay to identify small molecule antagonists of the androgen receptor (AR) signaling pathway using the MDA cell line (AID 743042; further: nearly all actives have a fitted effect of over 55% in size; further: potency means the concentration at half of the fitted maximal effect)
# Procedure, shortened: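 MDA-kb2 cells (human breast carcinoma, stably carrying an MMTV-luciferase reporter responsive to AR and GR) were plated at 3,000 cells/well and preincubated 5 hr at 37C, then given compound plus R1881 agonist for 16 h. ONE-Glo luminescence was read.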
# [9] = biological target: Androgen receptor (Homo sapiens) (UniProt P10275); experiment: qHTS assay to identify small molecule antagonists of the androgen receptor (AR) signaling pathway (AID 743035; active means well fitted inhibition curve with a large enough effect in the signal ratio in the repeat runs, not every such curve was filed as active; the % refers to the signal ratio)
# Procedure, shortened: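 Reporter HEK293 cells were exposed to compounds and R1881 overnight (16 h, 37C); beta-lactamase activity was then quantified by FRET fluorescence.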
# [10] = biological target: Androgen receptor (Homo sapiens) (UniProt P10275); experiment: qHTS assay to identify small molecule agonists of the androgen receptor (AR) signaling pathway (AID 743036; active means well fitted activation curve with a large enough effect in the signal ratio in the repeat runs, with a control signal flat, not every such curve was filed as active; the % refers to the signal ratio)
# Procedure, shortened: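 Activation was read as beta-lactamase FRET signal from LiveBLAzer B/G substrate, added for 2 h at room temperature. Before that, GeneBLAzer AR-UAS-bla GripTite (HEK293) cells had 16 h compound exposure at 37C.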
SMILES,Potency [1],Potency [2],Potency [3],Potency [4],Potency [5],Potency [6],outcome [7],Potency [8],Potency [9],outcome [10]
C=Cc1cccc(CCl)c1,inactive,inactive,inactive,inactive,inactive,–,–,–,–,–
c1ccc2nc(N3CCNCC3)ccc2c1,inactive,29.8 µM (active),–,inactive,inactive,–,–,–,–,–
CC(C)=CCN1CC[C@@]2(C)c3cc(O)ccc3C[C@@H]1[C@@H]2C,inactive,–,60.2 µM (active),inactive,–,26.9 µM (active),–,–,–,–
CCOC(=O)CCN(SN(C)C(=O)Oc1cccc2c1OC(C)(C)C2)C(C)C,inactive,–,21.7 µM (active),inactive,inactive,24.3 µM (active),–,–,–,–
CNC(=O)CSP(=O)(OC)OC,inactive,inactive,inactive,inactive,inactive,–,–,–,–,–
CN(C)CCc1c[nH]c2ccccc12,inactive,–,inactive,inactive,inactive,inactive,–,–,–,–
O.O.O.O=C([O-])[C@H]([O-])[C@@H]([O-])C(=O)[O-].O=C([O-])[C@H]([O-])[C@@H]([O-])C(=O)[O-].[K+].[K+].[Sb+3].[Sb+3],inactive,–,3.46 µM (active),inactive,–,inactive,–,–,–,–
Cc1c([N+](=O)[O-])cc2c(c1[N+](=O)[O-])C(C)(C)CC2(C)C,inactive,inactive,inactive,inactive,inactive,–,–,–,–,–
Oc1cc(Cl)cc(Cl)c1,inactive,–,61.8 µM (active),–,–,61.8 µM (active),–,–,–,–
O=C(O)[C@H](O)[C@@H](O)C(=O)O,inactive,–,inactive,inactive,inactive,inactive,–,–,–,–
Cc1cc(C2CC2)nc(Nc2ccccc2)n1,inactive,–,24.3 µM (active),–,–,30.6 µM (active),–,–,–,–
CNC(=O)O/N=C(\C)C(C)S(C)(=O)=O (centres undefined),inactive,inactive,inactive,inactive,inactive,–,–,–,–,–
Cc1nn(-c2cc(NS(C)(=O)=O)c(Cl)cc2Cl)c(=O)n1C(F)F,inactive,–,inactive,inactive,inactive,inactive,inactive,inactive,–,–
C=CCOC(=O)c1ccccc1N,inactive,–,inactive,inactive,inactive,inactive,inactive,inactive,inactive,inactive
O=[N+]([O-])c1cccc2cccc([N+](=O)[O-])c12,inactive,–,61.4 µM (active),inactive,inactive,61.4 µM (active),–,–,–,–
CCCCC(CC)COC(=O)OOC(C)(C)C (centres undefined),inactive,–,inactive,inactive,inactive,inactive,–,–,–,–
CC(=O)C(Cl)C(=O)N(C)C (centres undefined),inactive,–,61.1 µM (active),inactive,inactive,24.3 µM (active),–,–,–,–
ClC1(Cl)C2(Cl)C3(Cl)C4(Cl)C(Cl)(Cl)C5(Cl)C3(Cl)C1(Cl)C5(Cl)C24Cl (centres undefined),inactive,inactive,inactive,inactive,inactive,–,inactive,inactive,–,–
Cc1ccccc1OP(=O)(Oc1ccccc1C)Oc1ccccc1C,inactive,–,30.8 µM (active),inactive,inactive,54.7 µM (active),inactive,inactive,–,–
CN1CCc2cc3c(cc2C1O)OCO3 (centres undefined),inactive,–,inactive,inactive,–,inactive,–,–,–,–
CC1=C2C[C@H]3[C@@H](CC=C4C[C@@H](O)CC[C@@]43C)[C@@H]2CC[C@]12O[C@@H]1C[C@H](C)CN[C@H]1[C@H]2C,inactive,–,29.8 µM (active),inactive,inactive,8.41 µM (active),inactive,inactive,–,inactive
C=CC(=O)[O][Sn]([CH2]CCC)([CH2]CCC)[CH2]CCC,1.55 µM (active),–,0.686 µM (active),1.23 µM (active),2.17 µM (active),0.864 µM (active),inactive,1.72 µM (active),–,–
N#Cc1c2ccccc2cc2ccccc12,inactive,–,inactive,inactive,inactive,inactive,inactive,inactive,–,–
CSSC,inactive,inactive,inactive,inactive,inactive,–,–,–,–,–
CC(C)c1c(CN(C)C(C)Cc2ccccc2)n(C)n(-c2ccccc2)c1=O (centres undefined),inactive,6.39 µM (active),–,inactive,inactive,–,–,–,–,–
CN(C)C(=S)SSC(=S)N(C)C,inactive,–,106 nM (active) and 135 nM (active) and 19.3 nM (active),535 nM (active) and 85.9 nM (active) and 34.7 nM (active),393 nM (active) and 269 nM (active) and 154 nM (active),106 nM (active) and 107 nM (active) and 19.3 nM (active),inactive,inactive and 170 nM (active) and 61.1 nM (active),–,–
c1csc(-c2ccc(-c3cccs3)s2)c1,inactive,68.6 µM (active),–,inactive,inactive,–,–,–,–,–
